The text below walks through data of the supplement of paper PMC13380429.

For assay [1], the system named is Vero E6 infected with SARS-CoV-2. The experiment in a line: morphology score (similarity to uninfected cells); higher = more like uninfected cells. As to conditions: 24 h.
Assay [2] shares this test system. The assay is described as follows: SARS-CoV-2 infection rate relative to infected DMSO; higher = more infection, active = 60 or less. The settings on record: 24 h.

`CCCC[N+]1(C)[C@@H]2C[C@@H](OC(=O)[C@H](CO)c3ccccc3)C[C@H]1[C@@H]1O[C@@H]12` (stereo partly drawn) [butylscopolamine-bromide] (10 µM) showed a morphology score in assay [1] of 0.191. For the same compound, the SARS-CoV-2 infection rate in assay [2] was 102% (inactive).

As for `O=C(Nc1ccccc1)N[C@H]1C[C@H](C(=O)O)Nc2cc(Cl)cc(Cl)c21` (10 µM), the morphology score in assay [1] is -0.146. For the same compound, the SARS-CoV-2 infection rate in assay [2] was 106% (inactive).

In assay [1], `CN1CC[C@H](c2c(O)cc(O)c3c(=O)cc(-c4ccccc4Cl)oc23)[C@H](O)C1` [alvocidib] (10 µM) displayed a morphology score of -0.17. Also, the SARS-CoV-2 infection rate in assay [2] was 108% (inactive).

As to `N[C@H](C(=O)O)c1cc(O)no1` [ibotenic-acid] (10 µM), the morphology score in assay [1] is -0.00755. In assay [2], the SARS-CoV-2 infection rate is 93% (inactive).

`CNc1ccc([N+](=O)[O-])cc1-n1cnc(-c2ccc(C(F)(F)F)cc2)c1` (10 µM) came in with a morphology score in assay [1] of 0.117. Moreover, the SARS-CoV-2 infection rate in assay [2] was 97% (inactive).

Consider `CC(=O)NS(=O)(=O)c1ccc(N)cc1` [sulfacetamide] (10 µM), for which the morphology score in assay [1] was 0.147. Besides, in assay [2], the SARS-CoV-2 infection rate was 100% (inactive).

For `N=C(N)NCc1cccc(I)c1` [iobenguane] (10 µM), the morphology score in assay [1] was 0.132. Further, in assay [2], the SARS-CoV-2 infection rate is 100% (inactive).

`COc1c(OCCCN2CCOCC2)ccc2c1N=C(NC(=O)c1cnc(N)nc1)N1CCN=C21` [copanlisib] (0.833333 µM) registered a morphology score in assay [1] of -0.0397. In addition, in assay [2], the SARS-CoV-2 infection rate is 34% (active).

The compound `CCN(CC)CCOc1ccccc1C(=O)CCc1ccccc1` [etafenone] (10 µM) yielded a morphology score in assay [1] of 0.151. Besides, in assay [2], the SARS-CoV-2 infection rate was 97.5% (inactive).

`CC(=O)NS(=O)(=O)c1ccc(NC(=O)c2ccccc2C(=O)O)cc1` [phthalylsulfacetamide] (10 µM) gave a morphology score in assay [1] of 0.21. Besides, the SARS-CoV-2 infection rate in assay [2] is 99.5% (inactive).

In assay [1], `COc1ccc(-c2coc3cc(O)ccc3c2=O)cc1` [formononetin] (10 µM) returned a morphology score of 0.158. Moreover, the SARS-CoV-2 infection rate in assay [2] was 106% (inactive).

Consider `O=C(O)CNC(=O)C(CS)Cc1ccccc1` (stereo not drawn) [thiorphan] (10 µM), for which the morphology score in assay [1] worked out at 0.106. Besides, in assay [2], the SARS-CoV-2 infection rate is 98.5% (inactive).

Regarding `CC(C)(C)c1cc(C(=O)/C(C#N)=N/Nc2cccc(Cl)c2)no1` (10 µM), in assay [1], the morphology score was -0.0513. The SARS-CoV-2 infection rate in assay [2] is 104% (inactive).

Turning to `Cc1cn2c(N)c(Cl)cc(C(=O)NCC3CCN(CC(C)C)CC3)c2n1` (10 µM), in assay [1], the morphology score worked out at 0.221. For the same compound, the SARS-CoV-2 infection rate in assay [2] was 103% (inactive).

`Cc1cc(Nc2nc(N[C@@H](C)c3ccc(F)cc3)c(C#N)cc2F)n[nH]1` (10 µM) came in with a morphology score in assay [1] of -0.0459. Moreover, the SARS-CoV-2 infection rate in assay [2] is 110% (inactive).

Turning to `CS(=O)(=O)c1ccc(-c2cnc(N)c(C(=O)Nc3ccccc3)n2)cc1` (10 µM), the morphology score in assay [1] turned out to be 0.278. Further, the SARS-CoV-2 infection rate in assay [2] is 87% (inactive).

In assay [1], `Cc1ccc2c(c1CCC(=O)O)CC[C@@H](NS(=O)(=O)c1ccc(Cl)cc1)C2` [terutroban] (10 µM) had a morphology score of 0.115. In addition, the SARS-CoV-2 infection rate in assay [2] is 112% (inactive).

Turning to `CN1C(=O)CC[C@H]1c1cccnc1` [cotinine] (10 µM), the morphology score in assay [1] was found to be 0.0591. Moreover, the SARS-CoV-2 infection rate in assay [2] was 108% (inactive).

The compound `N[C@@H](C(=O)O)[C@@H](OCc1ccccc1)C(=O)O.N[C@H](C(=O)O)[C@H](OCc1ccccc1)C(=O)O` (10 µM) gave a morphology score in assay [1] of 0.0333. In addition, the SARS-CoV-2 infection rate in assay [2] was 106% (inactive).

`Cn1cc(-c2ccc3ncc(Cc4ccc5ncccc5c4)n3n2)cn1` (10 µM) gave a morphology score in assay [1] of 0.442. For the same compound, in assay [2], the SARS-CoV-2 infection rate was 83% (inactive).

In assay [1], `COc1ccc(CCc2nc3cc(-c4c(C)noc4C)ccc3n2C[C@H](C)N2CCOCC2)cc1Cl` (0.833333 µM) had a morphology score of -0.0905. The SARS-CoV-2 infection rate in assay [2] is 113% (inactive).

As for `CCOC(=O)C1=C(C)NC(=S)NC1c1cccc(O)c1` (stereo not drawn) [monastrol] (10 µM), in assay [1], the morphology score amounted to 0.0534. For the same compound, in assay [2], the SARS-CoV-2 infection rate was 93% (inactive).

In turn, `O=C(O)c1ccc(-c2c[nH]c3ncc(-c4ccccc4)cc23)cc1C1CCCC1` (10 µM) came in with a morphology score in assay [1] of 0.309. In addition, the SARS-CoV-2 infection rate in assay [2] is 89.5% (inactive).

Regarding `Cc1ccc(Cl)cc1N(CC(=O)Nc1c(F)cccc1F)S(C)(=O)=O` (10 µM), the morphology score in assay [1] turned out to be 0.0341. For the same compound, in assay [2], the SARS-CoV-2 infection rate is 113% (inactive).

On to `Nc1ncnc(Nc2ccc(Cl)cc2)n1` [chlorazanil] (10 µM), for which the morphology score in assay [1] amounted to 0.133. The SARS-CoV-2 infection rate in assay [2] is 106% (inactive).

Compound `CC(C)(C)NCc1cc(Nc2ccnc3cc(Cl)ccc23)c2c(c1O)CCCC2` [naphthoquine-phosphate] (10 µM) had a morphology score in assay [1] of 0.103. The SARS-CoV-2 infection rate in assay [2] is 109% (inactive).

`C=C1CC[C@@H]2[C@](C)(CO)[C@H](O)CC[C@@]2(C)[C@@H]1C/C=C1/C(=O)OC[C@H]1O` [andrographolide] (0.833333 µM): in assay [1], the morphology score is 0.123. Further, the SARS-CoV-2 infection rate in assay [2] is 106% (inactive).

In the case of `Cc1oc(=O)oc1CN1CCN(c2cc3c(cc2F)c(=O)c(C(=O)O)c2n3C(C)S2)CC1` (stereo not drawn) [prulifloxacin] (10 µM), the morphology score in assay [1] was 0.197. The SARS-CoV-2 infection rate in assay [2] is 97% (inactive).

In turn, `CO[C@H](C(=O)[C@@H](O)[C@@H](C)O)[C@@H]1Cc2cc3cc(O[C@H]4C[C@@H](O[C@H]5C[C@@H](O)[C@H](O)[C@@H](C)O5)[C@@H](O)[C@@H](C)O4)c(C)c(O)c3c(O)c2C(=O)[C@H]1O[C@H]1C[C@@H](O[C@H]2C[C@@H](O[C@H]3C[C@](C)(O)[C@H](O)[C@@H](C)O3)[C@H](O)[C@@H](C)O2)[C@H](O)[C@@H](C)O1` [plicamycin] (10 µM) had a morphology score in assay [1] of -0.159. Also, the SARS-CoV-2 infection rate in assay [2] is 104% (inactive).
